# ELG1 genotox – induces genotoxicity in HEK293T cells with luciferase-tagged ELG1; Potency, µM (top dose mostly 46 µM), inactives show at the top dose activity change, positive = activation, hits mostly activators; AID 504466; 330,000 compounds, 1.3% hits; HEK293T ELG1-luciferase reporter, luminescence, 16 h; also: % of control where 0% means no effect; nearly all actives have a fitted effect of over 60% in size
#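 HEK293T cells expressing luciferase-tagged ELG1 were treated with compound or DMSO for 16 hr at 37°C. Luciferase activity was then read after 30 min with ONE-Glo at room temperature; rising signal flags genetic stress.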
# Rab9 promoter act – Rab9 promoter activation; Huh7 Rab9 promoter-luciferase reporter, luminescence, 24 h; Potency, µM (titrated, usually from 9.22 µM), without a hit: at the highest dose activation, negative = inhibition, most hits filed as activators; 320,000 compounds, 2.8% hits; also: % of control where 0% means no effect; nearly all actives have a fitted effect of over 60% in size
#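 Huh7 reporter line, Rab9 promoter upstream of luciferase. Compound exposure 24 h at 37 °C in reduced-serum medium with 10% FBS. Read-out: luminescence.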
# SMN2 splice up – SMN2 splice variant enhancement; Potency, µM (doses to about 46.1 µM), inactives show top-dose activity change, positive = activation, most hits filed as activators; AID 1458; 210,000 compounds, 2.8% hits; HEK293 SMN2-luciferase splicing reporter, luminescence, 30-36 h; also: % of control where 0% means no effect; nearly all actives have a fitted effect of over 55% in size
#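 qHTS luciferase splicing reporter: luminescence rises when SMN2 exon 7 is included in transfected HEK293 cells. Compound exposure lasted 30-36 h at 37C, with 4.5 mM final sodium butyrate as control, followed by a ONE-Glo read.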
# NPC1 prom act – NPC1 promoter activation; Huh7 NPC1 promoter luciferase reporter, 24 h; 320,000 compounds, 2.4% hits; AID 485313; Potency, µM (series often up to 9.22 µM), inactives show top-dose activation, hits mostly activators; also: % of control where 0% means no effect; nearly all actives have a fitted effect of over 60% in size
#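 Luminescence from an NPC1 promoter-driven luciferase reporter in stably transfected Huh7 cells was measured after 24 h compound treatment at 37 °C, followed by 10 min ambient incubation with luciferase detection reagent.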
# FLuc counter – firefly luciferase modulation, counter-screen for miR-21 project; AID 588342; P08659; 360,000 compounds, 6.9% hits; purified FLuc, Km substrates, luminescence inhibition; Potency, µM (top dose mostly 57.5 µM), for inactives: top-dose activity change, negative = inhibition, most hits filed as inhibitors;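 also: plate controls were vehicle for no effect and reference inhibitor for full effect; nearly all actives have a fitted effect of over 55% in size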
# Target sequence (P08659 whole entry, looked up): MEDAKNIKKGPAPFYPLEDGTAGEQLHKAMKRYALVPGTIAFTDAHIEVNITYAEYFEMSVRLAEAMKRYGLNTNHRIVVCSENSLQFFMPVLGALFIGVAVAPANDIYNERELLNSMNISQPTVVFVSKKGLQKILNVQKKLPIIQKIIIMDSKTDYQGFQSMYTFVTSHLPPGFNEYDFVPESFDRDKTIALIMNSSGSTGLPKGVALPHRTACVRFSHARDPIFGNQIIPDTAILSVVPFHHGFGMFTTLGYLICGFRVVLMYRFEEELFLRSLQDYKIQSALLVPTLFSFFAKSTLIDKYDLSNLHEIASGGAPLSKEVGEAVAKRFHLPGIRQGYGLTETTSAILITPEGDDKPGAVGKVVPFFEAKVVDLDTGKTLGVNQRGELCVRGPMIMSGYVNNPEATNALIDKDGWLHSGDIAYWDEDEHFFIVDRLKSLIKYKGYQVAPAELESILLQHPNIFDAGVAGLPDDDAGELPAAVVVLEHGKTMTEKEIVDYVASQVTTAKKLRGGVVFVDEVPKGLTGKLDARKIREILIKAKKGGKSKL
#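 Purified P. pyralis luciferase (10nM final) with 10uM D-luciferin and 10uM ATP (Km levels) in 50mM Tris acetate pH 7.5, 10mM Mg acetate, 0.01% Tween-20, 0.05% BSA; qHTS 6-point titration, ~60 µM downward; luminescence read.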
# * hit, by the source's call; u = inconclusive; x = not tested or not shown; [ ] = remark or other dose. Hits are enriched below; roughly 7.4% of the tested compounds scored in any of these assays. Calls follow the shape of the dose curve; as a rule, active = well fitted curve in the direction sought with a large enough effect; inconclusive = small, poorly fitted or top-dose-only effect, or another doubt; inactive = no such curve, though single readings can be large; an effect the other way counts as inactive or inconclusive. Potency is read from the fitted curve at half-maximal effect.
SMILES,ELG1 genotox,Rab9 promoter act,SMN2 splice up,NPC1 prom act,FLuc counter
O=C(Nc1ccccc1N1CCOCC1)c1cccc(NS(=O)(=O)c2ccc(F)c(F)c2)c1,-7.0%,-4.0%,-6.9%,-3.8%,-12.9%
CCNc1cc(Nc2c(C)n(C)n(-c3ccccc3)c2=O)c([N+](=O)[O-])c2nonc12,-0.6%,-5.3%,x,0.8%,4.0%
O=C(N/N=C\c1ccc(Oc2ccccc2)cc1)c1csnn1,u,2.24µM*,15.8µM*,3.55µM*,2.69µM*
O=C(N/N=C\c1ccoc1)c1ccco1,6.7%,9.2%,x,0.4%,-10.8%
COC(=O)c1ccc(NC(=O)CN(C)S(=O)(=O)c2ccc(Br)s2)cc1,x,x,-4.9%,x,-14.6%
Cc1cc(NC(=O)CCC(=O)N(c2ccccc2)C(C(=O)NC2CCCC2)c2ccccc2F)no1 (stereo not given),-9.7%,-2.0%,x,1.6%,2.3%
COc1ccc2c(c1)-c1nc(NC(=O)c3ccco3)sc1CC2,13.2%,19.4%,x,13.7%,19µM*
Cc1ccccc1OCC(=O)N/N=C/c1ccccn1,-2.9%,-4.7%,5.7%,-5.9%,2.4%
CC1=C/C(=C\c2ccc3c(c2)OCO3)C(=O)S1,-2.4%,-0.6%,-8.5%,-5.8%,19µM*
CCOC(=O)N1CCN(C(=O)CSCc2ccc(Cl)cc2)CC1,-0.8%,-2.1%,7.6%,-4.3%,5.5%
CCN(CC)C(=O)c1ccc(C(=O)Nc2ccc(F)cc2)cc1,u,u,x,17.3%,u
CCc1ccccc1OCC(=O)Nc1ccc(S(N)(=O)=O)cc1,-1.2%,-2.7%,35.5µM*,1.2%,3.1%
COc1cc(C(=O)NC2=NCCS2)cc(OC)c1OC,-0.8%,3.4%,u,2.0%,0.5%
COc1cccc(OCC(=O)NNC(=S)Nc2ccc(Cl)cc2Cl)c1,-4.0%,1.5%,-11.4%,1.9%,-19.8%
Cc1ccccc1/C=N/Nc1ccc(Cl)nn1,-0.3%,15.7%,-2.0%,11.2%,-6.9%
CC(C)Oc1ccc(C(=O)Nc2ccc(NC(=O)c3ccco3)c(Cl)c2)cc1,2.0%,u,-9.8%,u,0.536µM*
O=C1CC(SC(=NCc2ccc3c(c2)OCO3)Nc2ccccc2)C(=O)N1 (stereo not given),3.0%,0.8%,16.2%,0.9%,-0.1%
CCCCSc1ccc2nc(-c3ccc(C#N)cc3)cn2c1,4.1%,u,u,u,4.78µM*
Cc1c(/C=C/C(=O)c2cccs2)cnn1C,20.6µM*,u,-36.0%,u,9.53µM*
O=C(O)/C=C/C(=O)Nc1ccc(Cl)c(C(=O)O)c1,3.0%,-1.0%,x,10.4%,-7.7%
COc1ccc(CC(=O)Nc2nc(-c3cc(OC)ccc3OC)cs2)cc1,-10.1%,-5.2%,-38.6%,-7.7%,-2.9%
Cc1cccc(NC(=O)CSc2cc(C)c3ccccc3n2)c1,x,x,8.91µM*,x,-18.5%
CCC(=O)O[C@H]1C(O[C@@H]2C(C)[C@H](O[C@H]3C[C@@](C)(OC)C(O)C(C)O3)C(C)C(=O)OC(CC)[C@@](C)(O)C(O)[C@H](C)C(=O)C(C)C[C@]2(C)O)OC(C)CC1N(C)C (stereo not given in full),x,x,-13.1%,x,x
COCCOC(=O)Cn1nnc2sc(-c3ccccc3)cc2c1=O,x,x,8.7%,x,-16.9%
CCCc1ccc(-c2ccc(C(=O)O)cc2)nc1,u,0.398µM*,2.51µM*,u,1.51µM*
SMILES,ELG1 genotox,Rab9 promoter act,SMN2 splice up,NPC1 prom act,FLuc counter
Nc1nc(CSC(=S)N2CCOCC2)nc(Nc2ccccc2)n1,20.6µM*,3.55µM*,11.2µM*,u,13.5µM*
Cc1ccc(SCCN2CCC(C)CCC2=O)cc1 (stereo not given),u,u,x,3.98µM*,19µM*
CN=C1NN=C(c2cc(C)n(-c3ccc(Cl)cc3)c2C)CS1,u,2.51µM*,-7.3%,3.98µM*,4.78µM*
O=C(NC(=S)Nc1ccc(NC(=O)c2cccs2)cc1)c1cc2ccccc2o1,u,-6.3%,-6.9%,0.1%,0.2%
O=[N+]([O-])c1ccc(NCc2ccc(Cl)cc2)nc1,u,u,x,u,15.1µM*
NC(=O)c1cc(Cl)ccc1OCC(=O)Nc1ccc2c(c1)OCO2,u,1.26µM*,x,1.41µM*,0.849µM*
CN(C)c1ccc(/C=C2\CCC/C(=C\c3ccccc3)C2=O)cc1,u,23.5%,17.8%,27.8%,12µM*
CC(=O)Nc1cccc(NC(=O)c2ccco2)c1,-0.6%,-0.4%,21.6%,0.3%,-10.9%
